From the supplement of paper PMC13380429

Tested on: Vero E6 infected with SARS-CoV-2
Assay: inhibition of SARS-CoV-2 cytopathic effect; higher = more antiviral protection, active = above 15
Conditions: 48 h

Measured: inhibition of SARS-CoV-2 cytopathic effect

O=C1CN(/N=C/c2ccc(-c3ccc([N+](=O)[O-])cc3)o2)C(=O)N1 [dantrolene]
inactive: 1 nM -2.23% | 8.33 nM 0.6% | 100 nM -1.1% | 833.33 nM -0.88% | 10000 nM 1.97%

O=C(O)C1CSCN1 (stereo not given) [timonacic]
inactive: 1 nM -2.35% | 8.33 nM -1.08% | 100 nM 3.52% | 833.33 nM 10.6% | 10000 nM 4.51%

O=C(O)[C@H](O)[C@@H](O)[C@H](O[C@@H]1O[C@H](CO)[C@H](O)[C@H](O)[C@H]1O)[C@H](O)CO [maltobionic-acid]
inactive: 1 nM -0.69% | 8.33 nM -2.72% | 100 nM -1.55% | 833.33 nM -3.61% | 10000 nM -1.2%

NCCS [cysteamine]
inactive: 1 nM 1.07% | 8.33 nM 0.1% | 100 nM 0.28% | 833.33 nM -1.61% | 10000 nM -4.62%

CCCCc1nc(Cl)c(C(=O)O)n1Cc1ccc(-c2ccccc2-c2nn[nH]n2)cc1 [carboxylosartan]
inactive: 1 nM 1.07% | 8.33 nM 1.82% | 100 nM 1.92% | 833.33 nM 0.51% | 10000 nM 0.68%

CCNC(=O)[C@@H]1CCCN1C(=O)[C@H](CCCNC(=N)N)NC(=O)[C@H](CC(C)C)NC(=O)[C@@H](CC(C)C)NC(=O)[C@H](Cc1ccc(O)cc1)NC(=O)[C@H](CO)NC(=O)[C@H](Cc1c[nH]c2ccccc12)NC(=O)[C@H](Cc1c[nH]cn1)NC(=O)[C@@H]1CCC(=O)N1 [leuprolide]
inactive: 1 nM -3.75% | 8.33 nM 3.77% | 100 nM 3.45% | 833.33 nM 0.4% | 10000 nM -1.48%

CS(=O)(=O)c1cc(F)cc2c3c(n(Cc4ccc(Cl)cc4)c12)[C@@H](CC(=O)O)CC3 [laropiprant]
inactive: 1 nM 0.24% | 8.33 nM -3% | 100 nM -0.36% | 833.33 nM 1.31% | 10000 nM 2.04%

CC(C)[C@H](CO)Nc1nc(Nc2cccc(Cl)c2)c2ncn(C(C)C)c2n1 [purvalanol-A]
inactive: 1 nM -1.59% | 8.33 nM -0.55% | 100 nM -0.26% | 833.33 nM 2.68% | 10000 nM -2.25%

CCCCCCc1ccc(O)cc1O.Nc1c2ccccc2nc2ccccc12 [acrisorcin]
inactive: 1 nM 1.59% | 8.33 nM 2.93% | 100 nM 1.22% | 833.33 nM 3.53% | 10000 nM -18.5%

CC(=O)OCC(CCn1cnc2cnc(N)nc21)COC(C)=O [famciclovir]
inactive: 1 nM -0.42% | 8.33 nM -2.15% | 100 nM -3.04% | 833.33 nM -0.25% | 10000 nM -2.48%

O=C(NO)c1cnc(N2CCN(S(=O)(=O)c3ccc4ccccc4c3)CC2)nc1
inactive: 1 nM 1.24% | 8.33 nM 2.59% | 100 nM 2.04% | 833.33 nM -16.4% | 10000 nM -22.6%

Cc1onc(-c2c(Cl)cccc2Cl)c1C(=O)N[C@@H]1C(=O)N2[C@@H]1SC(C)(C)[C@@H]2C(=O)O [dicloxacillin]
inactive: 1 nM 0.8% | 8.33 nM -0.85% | 100 nM -0.59% | 833.33 nM 1% | 10000 nM 1.51%

CCCc1c(OCCCCc2nnn[nH]2)ccc(C(C)=O)c1O [tomelukast]
inactive: 1 nM -8.82% | 8.33 nM -9.23% | 100 nM -10% | 833.33 nM -8.13% | 10000 nM -6.02%

CCS(=O)(=O)c1cccc(-c2cc(C(=O)NC3CCN(C)CC3)c(C)c3[nH]c4ncc(C)cc4c23)c1
inactive: 1 nM 3.23% | 8.33 nM 0.63% | 100 nM 1.19% | 833.33 nM -0.44% | 10000 nM -2.17%

NC(=O)[C@@H](CCC(F)(F)F)N(Cc1ccc(-c2ncon2)cc1F)S(=O)(=O)c1ccc(Cl)cc1 [avagacestat]
inactive: 1 nM 0.74% | 8.33 nM -2.98% | 100 nM -5.03% | 833.33 nM -4.21% | 10000 nM -6.12%

CC(C)(C(=O)O)c1ccc(C(O)CCCN2CCC(C(O)(c3ccccc3)c3ccccc3)CC2)cc1 (stereo not given) [fexofenadine]
inactive: 1 nM 0.81% | 8.33 nM -0.73% | 100 nM -0.49% | 833.33 nM 1.17% | 10000 nM 2.18%

CC(C)[C@@H](CS(=O)(=O)C(C)C)N1C(=O)[C@@](C)(CC(=O)O)C[C@H](c2cccc(Cl)c2)[C@H]1c1ccc(Cl)cc1
inactive: 1 nM 2.3% | 8.33 nM 3.7% | 100 nM 3.54% | 833.33 nM 4.65% | 10000 nM 4.3%
